Data published in PubChem BioAssay AID1034 (Columbia University Molecular Screening Center, 2008).
This is one part of the list. Unmarked numbers belong to inactive results.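 How the source made its calls: active means activation above 30% in triplicate retests at 2 µM, then confirmed by visual review of the well images; inactive means the rest.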

Assay: enhancers of VCAM1 induction in HUVEC – imaging, triplicate retest, confirmation (AID 1034);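 further: scaled per plate between unstimulated and TNFa-stimulated DMSO control wells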
Settings: HUVEC TNFa-stimulated VCAM-1 immunofluorescence imaging; at 2 µM; active compounds read high

In the case of COC(=O)CN1C(=O)C2(C(C(=O)OC)=C(N)Oc3ccccc32)C2=C1CC(C)(C)CC2=O (stereo unspecified), the activation was -16.1%.
